# DAX1 inh-1: DAX1 (NR0B1) inhibitors on StAR promoter, primary screen, cell-based, luminescence, SF-1 (NR5A1), full-length DAX-1; HEK293T StAR-luciferase reporter, SF-1/DAX-1 repression relief; 1.1% of 370,000 active; inhibition, % at 6.8 µM;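 active = inhibition above the mean over all tested compounds plus 3 SD, cut at about 3.6% in these data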;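 note: 0% = DAX-1 cells with DMSO and 100% = cells lacking DAX-1 with DMSO; higher inhibition means more luminescence from relief of DAX-1 repression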
# DAX1 inh-2: DAX1 (NR0B1) inhibitors, primary screen, cell-based, HEK293, Gal4-DAX1, luciferase luminescence; Nuclear receptor subfamily 0 group B member 1 (Homo sapiens), P51843; HEK293 Gal4-DAX1 luciferase reporter; inhibition, % at 6.75 µM; 0.99% of 340,000 active; AID 504766, 2011;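 active = inhibition above the mean over all tested compounds plus 3 SD, cut at about 4.2% in these data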;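 note: 0% = DAX1-transfected cells with DMSO and 100% = empty-vector control cells with DMSO; inhibition shows as a rise in luminescence from relieved DAX1 repression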
# hgDAF12 agonist: H. glycines DAF-12 receptor agonists, primary screen, cell-based, luminescence, HEK293, GAL4 fusion, UAS-luciferase. HEK293 GAL4-hgDAF12 UAS-luciferase reporter, agonist luminescence; normalized to butyrate control. 1.8% of 370,000 active. activation, % at 6.8 µM;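 active = activation above a cutoff set at the mean of all screened compounds plus 3 SD, cut at about 10% in these data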;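 note: 0% = DMSO wells and 100% = sodium butyrate wells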
# ssDAF-12 act: S. stercoralis DAF-12 nuclear receptor activators, primary screen, cell-based, luminescence, HEK293, GRIP1 co-expression, lit1-tk-luc; Nuclear hormone receptor DAF-12 (Strongyloides stercoralis); HEK293 ssDAF-12/GRIP1 lit1-tk-luc reporter; % of 3 µM dafachronic acid response; activation, % at 6.8 µM; 1% of 370,000 active; AID 652126, 2013;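 active = activation above the mean over all tested compounds plus 3 SD, cut at about 0.9% in these data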;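 note: 0% = DMSO-only wells and 100% = 3 µM delta7-dafachronic acid wells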
# hcDAF-12 act: H. contortus DAF-12 nuclear receptor activators, primary screen, cell-based, luminescence, HEK293, lit1-tk-luc reporter; HEK293 hcDAF-12 lit1-tk-luc reporter; 0% DMSO, 100% Δ7-dafachronic acid; 1.4% of 370,000 active; activation, % at 6.8 µM;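 active = activation above the mean of all tested compounds plus 3 SD, cut at about 5.5% in these data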;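 note: 100% = response to 3 µM Δ7-dafachronic acid high control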
# DAX1 conf: DAX1 (NR0B1) inhibitors relieving SF-1 repression, confirmation, cell-based, luminescence, HEK293T, full-length DAX-1, SF-1 activated StAR promoter; shares compounds with DAX1 inh-1; HEK293T StAR-promoter luciferase reporter, SF-1/DAX-1 repression; inhibition, % at 6.8 µM; 87% of 2,400 active;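 active = inhibition above the average of every tested compound plus 3 SD, cut at about 3.8% in these data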;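 note: 0% = DAX-1 cells with DMSO and 100% = no DAX-1 control cells with DMSO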
# Target sequence (P51843 whole entry, looked up): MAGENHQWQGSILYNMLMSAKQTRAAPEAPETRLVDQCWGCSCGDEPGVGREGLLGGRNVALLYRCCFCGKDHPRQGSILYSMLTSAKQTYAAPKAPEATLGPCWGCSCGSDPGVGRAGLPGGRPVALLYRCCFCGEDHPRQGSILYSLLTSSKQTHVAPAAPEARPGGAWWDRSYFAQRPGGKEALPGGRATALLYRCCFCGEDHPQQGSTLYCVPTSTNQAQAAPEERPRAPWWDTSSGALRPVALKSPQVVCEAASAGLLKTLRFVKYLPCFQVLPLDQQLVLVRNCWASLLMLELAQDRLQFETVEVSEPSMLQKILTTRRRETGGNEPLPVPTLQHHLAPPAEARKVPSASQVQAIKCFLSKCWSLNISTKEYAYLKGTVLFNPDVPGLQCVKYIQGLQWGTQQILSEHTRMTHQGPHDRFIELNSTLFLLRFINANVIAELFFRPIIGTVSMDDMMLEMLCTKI
# SF1 AF2mut Luc: StAR reporter signal changes without DAX1, counter-screen for DAX1 inhibitor project, cell-based, luminescence, AF-2 mutant SF-1, transactivation. shares compounds with DAX1 inh-1. HEK293 StAR-luciferase, SF-1 AF2 mutant. inhibition, % at 6.8 µM. 78% of 2,400 active. AID 652136, 2013;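 active = inhibition above the mean of all tested compounds plus 3 SD, cut at about 3% in these data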;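 note: 0% = DAX-1 transfected cells with DMSO and 100% = cells without DAX-1 with DMSO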
# LXRb hcDAF ctr: LXR agonists, Gal4 luciferase reporter, confirmation, counter-screen for hcDAF-12 agonist project, cell-based, luminescence, HEK293, H. contortus campaign | activation, % at 6.8 µM | 3,400 tested, under 10 active | HEK293 Gal4-LXR tk-luc reporter, 24 h; normalized: DMSO 0%, positive control 100% | AID 743027, 2013 | shares compounds with hcDAF-12 act;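 active = mean percent activation of the reporter above a cutoff set as the average over tested compounds plus their standard deviation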
# hcDAF12 conf: H. contortus DAF-12 receptor agonists, confirmation, cell-based, luminescence, HEK293, lit1-tk-luc, triplicate. 61% of 3,400 active. HEK293 hcDAF-12 lit1-tk-luc reporter; % of Δ7-dafachronic acid response. shares compounds with hcDAF-12 act. activation, % at 6.8 µM;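 active = mean activation across triplicate tests above the threshold derived from the earlier primary screen, cut at about 5.5% in these data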;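 note: 0% = DMSO only wells and 100% = 3 µM Δ7-dafachronic acid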
# hgDAF12 ag: H. glycines DAF-12 receptor agonists, confirmation, cell-based, luminescence, HEK293, GAL4-LBD fusion; shares compounds with hgDAF12 agonist; HEK293 GAL4-hgDAF12 luciferase reporter, agonist mode; percent of butyrate response; activation, % at 6.8 µM; 80% of 3,300 active; AID 743050, 2013;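 active = mean activation over triplicate wells above the hit cutoff derived from the earlier primary screen, cut at about 11% in these data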;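 note: 0% = DMSO low control and 100% = 2 mM sodium butyrate high control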
# LXRb DAF12 ctr: LXR agonists, Gal4 luciferase reporter, confirmation, counter-screen for hgDAF-12 agonist project, cell-based, luminescence, HEK293, H. glycines campaign | shares compounds with hgDAF12 agonist | 24 h | activation, % at 6.8 µM | AID 743051, 2013 | 3,300 tested, under 10 active;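 active = mean activation of the triplicate above a set limit carried over from the primary screen, none filed active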
# * hit, by the source's call; x = not tested or not shown. Compounds with a hit are over-represented: about 4.1% of the library has one in this group of screens.
SMILES,DAX1 inh-1,DAX1 inh-2,hgDAF12 agonist,ssDAF-12 act,hcDAF-12 act,DAX1 conf,SF1 AF2mut Luc,hgDAF12 ag,LXRb DAF12 ctr,others
Cc1cc(NC(=O)CCCOc2ccc(Cl)cc2Cl)no1,0,0,1,-1,2,x,x,x,x,
Cc1cccc(C)c1NC(=O)COn1nnc2ccc(C(F)(F)F)cc21,0,0,-3,-1,-1,x,x,x,x,
COc1ccc2nc(Nc3ccccc3)sc2c1,7.3*,3,26*,0,5,12*,9.5*,14*,1,
Cc1cccc(-c2nc3cc(NC(=O)C4CCCO4)ccc3o2)c1 (stereo unspecified),6.8*,-3,14*,0.9*,8.7*,15*,5.4*,12*,1,LXRb hcDAF ctr=2;hcDAF12 conf=7.8*
CCc1ccc(NC(=O)c2onc(C)c2Cl)cc1,7.7*,4.5*,29*,2.2*,17*,13*,11*,22*,1,LXRb hcDAF ctr=2;hcDAF12 conf=18*
Cc1ccc(NC(=O)Nc2ccc3c(c2)nc(C)n3C)cc1,6.4*,-1,17*,1,8.7*,16*,7.2*,17*,1,LXRb hcDAF ctr=1;hcDAF12 conf=5
CC(C)(C)c1ccc(C(=O)Nc2ccccc2Cl)cc1,7.7*,5.0*,32*,1.5*,10*,16*,6.5*,19*,1,LXRb hcDAF ctr=2;hcDAF12 conf=9.4*
CC(=O)Nc1ccc2oc(-c3ccccc3)nc2c1,5.6*,4,15*,1,2,12*,8.8*,15*,1,
COC(=O)c1cccc2c([N+](=O)[O-])c(NC(C)=O)cc(C(=O)OC)c12,0,x,4,-1,0,x,x,x,x,
CC(C)N1CCc2c(-c3nc4ccccc4s3)csc2C1,x,x,5,-1,0,x,x,x,x,
O=C(CC1SC(N2CCCC2)=NC1=O)Nc1ccc(C(=O)Nc2ncccc2O)cc1 (stereo unspecified),25*,3,38*,1,3,40*,22*,43*,0,
O=C(O)C/C(=C\c1ccc(Cl)cc1)c1nc2ccccc2o1,0,x,3,-1,2,x,x,x,x,
Cc1ccc(S(=O)(=O)Nc2nc3ccccc3s2)cc1,0,0,2,0,3,x,x,x,x,
COc1ccc2nc(Nc3ccccc3OC)sc2c1,6.4*,0,20*,1.6*,11*,17*,10*,22*,1,LXRb hcDAF ctr=2;hcDAF12 conf=8.7*
O=C(c1cc(-c2ccc(Cl)cc2)nc2ccccc12)N1CCN(c2ncccn2)CC1,0,x,3,0,2,x,x,x,x,
Cn1ccsc1=NC(=O)c1ccc(Cl)cc1,4.6*,1,14*,1.1*,9.4*,8.9*,7.7*,12*,0,LXRb hcDAF ctr=1;hcDAF12 conf=7.9*
C/C(=N/NC(=O)c1ccccn1)c1ccco1,5.5*,0,13*,1,3,8.1*,4.0*,13*,1,
O=C(CCS(=O)(=O)c1ccccc1)N(CCCN1CCOCC1)c1nc2c(F)cccc2s1,1,-1,2,-1,1,x,x,x,x,
C[C@@H]1ON(C)[C@H]2C[C@H]3c4cc(N5CCCCC5)ccc4CCN3C[C@@H]12,0,x,-3,0,-1,x,x,x,x,
C[C@H]1[C@@H](OC(=O)NCc2ccc(Cl)cc2)CC[C@@]23CCCN2C(=O)CCC[C@@H]13,x,x,-1,-1,0,x,x,x,x,
C[C@H]1[C@H](NCc2cccnc2)CC[C@@]23CCCN2C(=O)CCC[C@@H]13,x,x,0,-2,0,x,x,x,x,
COc1ccc(C(CNC(=O)Cc2cc(OC)c(OC)c(OC)c2)N2CCCC2)cc1 (stereo unspecified),0,-2,0,-1,1,x,x,x,x,
CCc1c(-c2cccc(F)c2)ncn1CCc1ccccc1OC,-3,x,-4,-2,-3,x,x,x,x,
CCC(=O)NC(=S)Nc1cccc(NC(=O)c2ccco2)c1,-1,-1,-2,-1,-3,x,x,x,x,
Cc1ccc(/C=N/Nc2ccc3ccccc3n2)o1,11*,-3,22*,1.1*,8.8*,5.8*,1,11*,1,LXRb hcDAF ctr=2;hcDAF12 conf=10*
OCc1ccccc1O[C@@H]1O[C@H](CO)[C@@H](O)[C@H](O)[C@H]1O,1,3,0,-1,-2,x,x,x,x,
Cc1noc(C)c1C(=O)Nc1nc2ccc(F)cc2s1,8.9*,2,14*,1,7.0*,9.8*,5.3*,14*,1,LXRb hcDAF ctr=2;hcDAF12 conf=5.8*
COc1ccc(C(=O)/C=C/Nc2cccc(O)c2)cc1,6.0*,-1,19*,1.2*,8.2*,14*,8.1*,27*,2,LXRb hcDAF ctr=2;hcDAF12 conf=12*

# Assay outcomes as filed in PubChem.
